In PubChem BioAssay (Tox21):
Inconclusive results are not listed. Calls of active or inactive are those of the source. Unless noted, calls follow the shape of the full dose curve.

Tests used:
[1] = Nuclear factor erythroid 2-related factor 2/antioxidant responsive element (Nrf2/ARE) small molecule agonists: qHTS cell viability counter screen in human keratinocytes (AID 1919968; active = well fitted curve in the direction sought with a large enough effect in the repeat runs; an effect the other way counts as inactive or inconclusive; also: nearly all actives have a fitted effect of over 55% in size)
Outline: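 Stably transfected HaCaT (KeratinoSens), 1,500/well. Test agents in DMSO were applied for 23 h, 37 C/5% CO2. CellTiter-Fluor was incubated 1 h before the fluorescence read.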

[2] = Nuclear factor erythroid 2-related factor 2/antioxidant responsive element (Nrf2/ARE) small molecule agonists: luciferase reporter gene qHTS assay in human keratinocytes (AID 1919969); also: nearly all actives have a fitted effect of over 35% in size; also: potency is read from the fitted curve at half-maximal effect
[3] = target: Gonadotropin-releasing hormone receptor (Homo sapiens) (UniProt P30968); assay: Human gonadotropin-releasing hormone receptor (GnRHR) small molecule agonists, calcium flux assay in GnRHR-HEK293 cells (AID 1920063); also: nearly all actives have a fitted effect of over 35% in size
Chain of Gonadotropin-releasing hormone receptor (Homo sapiens) (P30968 whole entry, looked up): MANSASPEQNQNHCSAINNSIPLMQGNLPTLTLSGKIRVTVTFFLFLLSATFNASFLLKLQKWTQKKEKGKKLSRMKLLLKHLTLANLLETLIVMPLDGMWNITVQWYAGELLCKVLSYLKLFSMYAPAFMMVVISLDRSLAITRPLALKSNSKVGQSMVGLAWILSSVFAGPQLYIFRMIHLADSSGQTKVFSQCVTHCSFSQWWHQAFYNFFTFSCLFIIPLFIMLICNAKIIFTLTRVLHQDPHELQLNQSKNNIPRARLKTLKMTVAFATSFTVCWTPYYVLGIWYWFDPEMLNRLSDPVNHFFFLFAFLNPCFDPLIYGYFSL
Outline: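 Stable human GnRHR HEK293 line. 18 h plating, then calcium dye for 1 h at 37 C. Agonist-mode compound addition from DMSO stocks; fluorescence monitored 3 min.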

[4] = target: KiSS-1 receptor (Homo sapiens) (UniProt Q969F8); assay: Human kisspeptin (KISS1R) small molecule agonists, calcium flux assay in KISS1R-HEK293 cells (AID 1920064; active = well fitted curve in the direction sought with a large enough effect in the repeat runs; an effect the other way counts as inactive or inconclusive)
Chain of KiSS-1 receptor (Homo sapiens) (Q969F8 whole entry, looked up): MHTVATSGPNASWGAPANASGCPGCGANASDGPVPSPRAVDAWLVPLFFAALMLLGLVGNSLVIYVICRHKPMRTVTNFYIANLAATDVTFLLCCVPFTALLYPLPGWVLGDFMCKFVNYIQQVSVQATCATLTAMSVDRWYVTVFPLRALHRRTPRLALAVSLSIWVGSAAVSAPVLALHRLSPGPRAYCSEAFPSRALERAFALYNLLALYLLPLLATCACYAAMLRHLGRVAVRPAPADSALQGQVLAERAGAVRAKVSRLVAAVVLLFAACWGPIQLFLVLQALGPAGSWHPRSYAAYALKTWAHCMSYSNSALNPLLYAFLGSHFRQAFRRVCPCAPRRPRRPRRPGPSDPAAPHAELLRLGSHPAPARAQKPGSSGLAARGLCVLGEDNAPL
Outline: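 After overnight (18 h) culture at 37 C/5% CO2, human KISS1R-HEK293 cells received calcium dye for 1 h, then test compound; emission at 540 nm (excitation 480 nm) was tracked for 3 min.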

[5] = G protein-coupled receptor (GPCR) small molecule agonists, calcium flux assay: HEK293 wild type cell line counter screen (AID 1920065)
Outline: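 Following 18 h incubation at 37 C/5% CO2, plates got calcium dye for 1 h; compounds, ATP or DMSO were then pinned in and fluorescence followed kinetically (480/540 nm).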

[6] = p53 small molecule agonists, cell-based qHTS assay with rat liver microsomes (AID 1963578)
Outline: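 p53RE-bla cells, 4,000/well, pre-incubated 5 h, then given compounds plus rat liver microsomes (0.5 mg/mL final) and NADPH (0.5 mg/mL final). Incubation 16 h at 37 C; beta-lactamase reporter read by LiveBLAzer fluorescence after 2 h at room temperature.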

[7] = p53 small molecule agonists, cell-based qHTS assay with human liver microsomes: qHTS cell viability counter screen (AID 1963579); also: nearly all actives have a fitted effect of over 45% in size
Outline: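 p53RE-bla cells, 4,000/well, dosed 5 hours after plating, with human liver microsomes (0.5 mg/mL final) plus NADPH (0.5 mg/mL final), 16 hours at 37 C. Viability read as CellTiter-Glo luminescence after 30 min at room temperature.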

[8] = p53 small molecule agonists, cell-based qHTS assay with rat liver microsomes: qHTS cell viability counter screen (AID 1963580); also: nearly all actives have a fitted effect of over 45% in size
Outline: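 Luminescent ATP readout (CellTiter-Glo, 30 min at room temperature) reports viability of p53RE-bla HCT-116 cells after 16 h at 37 C with test compounds under metabolic activation by rat liver microsomes and NADPH at 0.5 mg/mL final each.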

[9] = p53 small molecule agonists, cell-based qHTS assay: qHTS cell viability counter screen (AID 1963581); also: nearly all actives have a fitted effect of over 45% in size
Outline: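 qHTS counter screen: 16 h compound exposure at 37 C of p53RE-bla HCT-116 cells (4,000 per well, seeded 5 h prior), cell viability by ATP luminescence.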

[10] = target: 5-hydroxytryptamine receptor 2A (Homo sapiens) (UniProt P28223); assay: 5-hydroxytryptamine receptor 2A (HTR2A) small molecule antagonists, cell-based qHTS assay (AID 1963586); also: nearly all actives have a fitted effect of over 45% in size
Chain of 5-hydroxytryptamine receptor 2A (Homo sapiens) (P28223 whole entry, looked up): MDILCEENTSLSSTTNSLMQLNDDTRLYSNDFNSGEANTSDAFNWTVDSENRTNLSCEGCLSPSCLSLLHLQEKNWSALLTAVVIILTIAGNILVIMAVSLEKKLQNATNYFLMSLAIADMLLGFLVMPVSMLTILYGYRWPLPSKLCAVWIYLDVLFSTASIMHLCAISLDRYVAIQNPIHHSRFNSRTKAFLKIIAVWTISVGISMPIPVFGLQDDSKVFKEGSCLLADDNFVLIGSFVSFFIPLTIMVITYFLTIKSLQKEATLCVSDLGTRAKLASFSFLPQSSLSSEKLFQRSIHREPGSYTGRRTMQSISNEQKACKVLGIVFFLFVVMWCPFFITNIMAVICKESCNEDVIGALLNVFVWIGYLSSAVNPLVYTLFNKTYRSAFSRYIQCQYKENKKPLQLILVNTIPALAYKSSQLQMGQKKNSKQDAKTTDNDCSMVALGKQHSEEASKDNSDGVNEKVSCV
Outline: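 CHO cells stably expressing human HTR2A were plated for 18 h at 37 C, then loaded with calcium dye for 1 h. Compounds were preincubated 5 min at room temperature before DOI (4 nM solution) was added. Kinetic fluorescence was read for 3 min.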

[11] = target: 5-hydroxytryptamine receptor 2A (Homo sapiens) (UniProt P28223); assay: 5-hydroxytryptamine receptor 2A (HTR2A) small molecule agonists, cell-based qHTS assay (AID 1963587); also: nearly all actives have a fitted effect of over 30% in size
Outline: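 HTR2A-CHO cells, plated 18 h at 37 C/5% CO2, dye-loaded 1 h at 37 C; compounds in DMSO added by pin tool (agonist mode). Intracellular calcium flux read as kinetic fluorescence on FDSS over 2 min at 1 s intervals.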

[12] = target: Muscarinic acetylcholine receptor M1 (Homo sapiens) (UniProt P11229); assay: Cholinergic receptor muscarinic 1 (CHRM1) small molecule agonists, cell-based qHTS assay (AID 1963589); also: nearly all actives have a fitted effect of over 35% in size
Chain of Muscarinic acetylcholine receptor M1 (Homo sapiens) (P11229 whole entry, looked up): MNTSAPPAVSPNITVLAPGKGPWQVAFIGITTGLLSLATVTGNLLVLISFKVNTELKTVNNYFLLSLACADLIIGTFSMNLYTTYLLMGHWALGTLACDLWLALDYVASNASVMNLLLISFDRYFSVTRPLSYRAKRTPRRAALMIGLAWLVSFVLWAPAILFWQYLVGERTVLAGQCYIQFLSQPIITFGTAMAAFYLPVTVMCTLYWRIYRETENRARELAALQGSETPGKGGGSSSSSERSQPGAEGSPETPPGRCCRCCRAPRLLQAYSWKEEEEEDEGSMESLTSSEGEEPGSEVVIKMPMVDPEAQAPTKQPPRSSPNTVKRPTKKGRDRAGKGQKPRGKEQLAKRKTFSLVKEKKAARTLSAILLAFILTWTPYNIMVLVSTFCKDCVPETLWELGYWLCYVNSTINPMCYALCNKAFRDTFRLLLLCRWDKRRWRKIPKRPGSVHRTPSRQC
Outline: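 Kinetic fluorescence (1 s intervals) of calcium-sensitive dye in human M1 CHO cells after compound addition; cells pre-incubated 18 h at 37 C/5% CO2 and dye-loaded 1 h.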

[13] = cAMP Responsive Elements (CRE) small molecule agonists, cell-based qHTS assay (AID 1963590)
Outline: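 Test agents in DMSO were incubated 3 h at 37 C/5% CO2 with CRE-bla HEK 293T cells seeded 18 h earlier; LiveBLAzer B/G FRET substrate was added and read after 2 h at room temperature.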

[14] = cAMP Responsive Elements (CRE) small molecule antagonists, cell-based qHTS assay (AID 1963591; active = well fitted inhibition curve with a large enough effect in the signal ratio in the repeat runs, not every such curve was filed as active; the % refers to the signal ratio)
Outline: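 Reporter line CRE-bla HEK 293T in dialyzed-FBS DMEM; cells preincubated 18 h, treated 3 h with compound plus NKH477 (0.25 uM final); LiveBLAzer FRET, 2 h RT.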

[15] = target: Beta-2 adrenergic receptor (Homo sapiens) (UniProt P07550); assay: Adrenergic beta2 receptor (ADRB2) small molecule antagonists, cell-based qHTS assay (AID 1963592); also: series mostly up to about 92 µM; nearly all actives have a fitted effect of over 50% in size
Chain of Beta-2 adrenergic receptor (Homo sapiens) (P07550 whole entry, looked up): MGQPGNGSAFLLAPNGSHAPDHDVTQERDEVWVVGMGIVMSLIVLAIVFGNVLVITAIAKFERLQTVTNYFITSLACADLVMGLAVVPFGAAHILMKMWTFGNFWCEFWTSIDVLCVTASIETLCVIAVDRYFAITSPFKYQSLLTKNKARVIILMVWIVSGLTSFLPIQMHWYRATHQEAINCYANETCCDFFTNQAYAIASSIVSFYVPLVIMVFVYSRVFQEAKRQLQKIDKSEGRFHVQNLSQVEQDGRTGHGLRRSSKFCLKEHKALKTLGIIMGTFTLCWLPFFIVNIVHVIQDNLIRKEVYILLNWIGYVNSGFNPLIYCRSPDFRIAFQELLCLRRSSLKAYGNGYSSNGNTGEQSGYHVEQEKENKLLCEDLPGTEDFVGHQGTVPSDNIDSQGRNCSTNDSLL
Outline: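 Assay format: CHO-ADRB2 cells, 18-20hr seeding at 37C/5% CO2, then compound plus 1nM isoproterenol agonist mix for 0.5hr RT. Homogeneous time-resolved fluorescence cAMP detection after 1hr, expressed as 665/615 nm ratio.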

[16] = target: Beta-2 adrenergic receptor (Homo sapiens) (UniProt P07550); assay: Adrenergic beta2 receptor (ADRB2) small molecule agonists, cell-based qHTS assay (AID 1963593);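 also: CHO cells stably overexpressing human ADRB2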
Outline: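 CHO cells stably over-expressing ADRB2 were plated overnight at 37C, then dosed with compounds plus a stimulation mix containing 100uM IBMX and 25uM Ro-20-1724 for 0.5hr at room temperature. cAMP was measured by HTRF competition, 1hr.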

[17] = target: D(2) dopamine receptor (Homo sapiens) (UniProt P14416); assay: Dopamine D2 receptor (DRD2) small molecule agonists, cell-based qHTS assay (AID 1963594); also: nearly all actives have a fitted effect of over 35% in size
Chain of D(2) dopamine receptor (Homo sapiens) (P14416 whole entry, looked up): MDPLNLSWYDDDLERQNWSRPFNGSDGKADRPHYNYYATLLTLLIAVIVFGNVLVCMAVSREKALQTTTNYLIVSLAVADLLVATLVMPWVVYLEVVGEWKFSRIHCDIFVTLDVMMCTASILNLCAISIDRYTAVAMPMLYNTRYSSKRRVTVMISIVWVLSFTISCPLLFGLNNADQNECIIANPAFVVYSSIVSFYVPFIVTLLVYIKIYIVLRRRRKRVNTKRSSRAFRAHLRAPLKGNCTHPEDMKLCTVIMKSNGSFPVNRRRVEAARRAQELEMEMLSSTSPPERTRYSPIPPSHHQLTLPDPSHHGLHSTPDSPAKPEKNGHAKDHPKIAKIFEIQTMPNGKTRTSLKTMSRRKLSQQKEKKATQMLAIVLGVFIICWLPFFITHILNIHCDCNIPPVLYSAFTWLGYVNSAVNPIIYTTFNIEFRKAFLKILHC
Outline: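 HEK293 cells stably expressing DRD2 were cultured 24 h at 37 C, then given Ro20-1724 (0.1 mM final) and compounds for 10 min at room temperature. NKH477 (200nM) was then added for 30 min. cAMP was read by HTRF.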

[18] = target: D(2) dopamine receptor (Homo sapiens) (UniProt P14416); assay: Dopamine D2 receptor (DRD2) small molecule antagonists, cell-based qHTS assay (AID 1963595; active = well fitted inhibition curve with a large enough effect in the signal ratio in the repeat runs, with a control signal flat; the % refers to the signal ratio)
Outline: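 In this cell-based antagonist screen, compounds act for 10 min at room temperature before a 30 min challenge with 12 nM quinpirole and 200 nM NKH477. cAMP is quantified by HTRF competition in DRD2-HEK293 cells containing 0.1 mM Ro20-1724.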

[19] = target: Muscarinic acetylcholine receptor M1 (Homo sapiens) (UniProt P11229); assay: Cholinergic receptor muscarinic 1 (CHRM1) small molecule antagonists, cell-based qHTS assay (AID 1963588); also: nearly all actives have a fitted effect of over 40% in size; also: potency is read from the fitted curve at half-maximal effect
Outline: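 Compounds were tested at 15 concentrations in three independent runs. Dye-loaded CHRM1-CHO cells were exposed 5 min at room temperature before stimulation by acetylcholine added at 50nM. Intracellular calcium was read kinetically on FDSS for 3 min.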

[20] = p53 small molecule agonists, cell-based qHTS assay (AID 1963582; active = well fitted activation curve with a large enough effect in the signal ratio in the repeat runs, not every such curve was filed as active; the % refers to the signal ratio)
Outline: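 Measured: fluorescence from cleaved LiveBLAzer substrate. System: p53RE-bla cells, 16 h compound treatment at 37 C, 2 h substrate step at room temperature.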

Measured: Potency

CCC[Si](OC)(OC)OC
not listed: [19] | [20]
inactive: all other assays above

O=C(O)Cn1cnnn1
not listed: [20]
inactive: all other assays above

COc1cc(C(=O)OCCCN2CCCN(CCCOC(=O)c3cc(OC)c(OC)c(OC)c3)CC2)cc(OC)c1OC
active: [19] 7.29 µM
not listed: [14] | [16]
inactive: all other assays above

CCCCCCCCCCCC(=O)OCC
not listed: [20]
inactive: all other assays above

CCN(CC)c1cccc(O)c1
active: [2] 11.1 µM
not listed: [14] | [16] | [17]
inactive: all other assays above

C=C(C)C(=O)OCCOC(=O)CC(C)=O
not listed: [10] | [13] | [14] | [16]
inactive: all other assays above

CCCCCC=CCC=CCCCCCCCC(=O)OCC
active: [2] 29.8 µM
not listed: [13] | [14] | [16] | [17]
inactive: all other assays above
